HTT promoter inh – inhibits huntingtin promoter activity | Potency, µM (titrated, usually from 57.5 µM), for the others: at the highest dose activity change, negative = inhibition, actives largely listed as inhibitors | 0.93% of 48,000 active | HEK293 HTT promoter firefly luciferase reporter, 24 h; also: nearly all actives have a fitted effect of over 50% in size
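HEK293 luciferase promoter-reporter cells (2,500/well) plated 24 h, then compounds added at up to 57.5 uM final for 24 h at 37 °C. Firefly luminescence by Dual-Glo, normalized to vehicle (0%) and zero RLU (-100%).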
HTT-AS act – activates huntingtin-antisense promoter activity; HEK293 HTT-AS promoter firefly luciferase reporter, 24 h; response scale: percent change from vehicle, -100% = no light; Potency, µM (doses to about 57.5 µM), without a hit: top-dose activity change, positive = activation, hits mostly activators; 0.24% of 48,000 active; AID 1508624; also: nearly all actives have a fitted effect of over 55% in size
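HEK293 Fluc reporter, 2,500 cells/well, 24 h pre-culture; cpds up to 57.5 uM final, 24 h 37 degrees C; Dual-Glo, 10 min RT; normalized vehicle = 0%, zero RLU = -100%.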
NTMT1 inh – NTMT1 methyltransferase inhibition | Q9BV86 | NTMT1 MTase-Glo SAH luminescence, purified enzyme | Potency, µM (top dose mostly 114 µM), for the others: top-dose activity change, negative = inhibition, usual class: inhibitors | 2.5% of 59,000 active | AID 1645870;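 also: plate controls were DMSO vehicle for no effect and no enzyme for full effect; nearly all actives have a fitted effect of over 65% in size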
Target sequence (Q9BV86 whole entry, looked up): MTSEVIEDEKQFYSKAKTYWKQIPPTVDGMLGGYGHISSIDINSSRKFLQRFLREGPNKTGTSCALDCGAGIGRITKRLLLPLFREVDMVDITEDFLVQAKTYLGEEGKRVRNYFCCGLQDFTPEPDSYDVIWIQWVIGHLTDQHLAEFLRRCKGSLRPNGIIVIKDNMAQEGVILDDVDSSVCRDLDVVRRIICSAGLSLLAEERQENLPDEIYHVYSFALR
* marks the source's active call; other numbers are inactive results; ? = inconclusive; . = not tested or not shown; ! = not active in a repeat; [ ] = remark or other dose. The list is not random: actives were taken first. Their share in the collection is about 2.4%. Calls follow the shape of the dose curve; as a rule, active = well fitted curve in the direction sought with a large enough effect; inconclusive = small, poorly fitted or top-dose-only effect, or another doubt; inactive = no such curve, though single readings can be large; an effect the other way counts as inactive or inconclusive. Potency is read from the fitted curve at half-maximal effect.

SMILES	HTT promoter inh	HTT-AS act	NTMT1 inh
O=C1CCCC2=C1C(c1[nH]ncc1Cl)N=C(Nc1nc3cc(Cl)ccc3o1)N2 (stereo not given)	.	.	-3%[57.5 µM]
CC(C)c1c(-c2ccccc2)nc2c(C#N)c[nH]n2c1=O	.	.	16%
COc1cccc(C(=O)Nc2ccccc2C(=O)OCc2cc(=O)n3c(C)csc3n2)c1	-25%	-20%	-18%
Cc1nc2cc(-c3ccc(Cl)cc3)nn2c(C)c1CCC(=O)N1CCN(c2ccccc2)CC1	1µM*	-75%	-9%
CSc1ncc(C(=O)N2CCN(c3ccc(Cl)cc3)CC2)c(C)n1	-1%	-17%	-12%
Cc1ccc(OCCn2c(CCNC(=O)Cc3cccc(F)c3)nc3ccccc32)cc1	.	.	6%
Cc1sc2c(c1C)C(c1ccc(Cl)cc1)=N[C@H](CC(=O)NCCCCNC(=O)COc1cccc3c1C(=O)N([C@H]1CCC(=O)NC1=O)C3=O)c1nnc(C)n1-2	.	.	-9%[57.5 µM]
O=S(=O)(Nc1ccc(S(=O)(=O)Nc2nccs2)cc1)c1ccc2ccccc2c1	.	.	10%
Cc1ccccc1NCc1cccn1-c1nnc(N2CCC(C)CC2)s1	-14%	-4%	-11%
NNCCc1ccccc1	-7%	4µM*!	?
O=C(Nc1ccc(F)c(C(F)(F)F)c1)Nc1ccc(-c2ccncc2)s1	.	.	0%[57.5 µM]
CC1(C)SCCN(S(=O)(=O)c2ccc(OCC#CCO)cc2)[C@H]1C(=O)NO	.	.	3%
O=C1c2ccccc2C(=O)N1c1cccc(Cl)c1	.	.	0%
CC=CCC(C)C(O)C1C(=O)NC(CC)C(=O)N(C)CC(=O)N(C)C(CC(C)C)C(=O)NC(C(C)C)C(=O)N(C)C(CC(C)C)C(=O)NC(C)C(=O)NC(C)C(=O)N(C)C(CC(C)C)C(=O)N(C)C(CC(C)C)C(=O)N(C)C(C(C)C)C(=O)N1C (stereo not given)	.	.	34%[57.5 µM]
Cn1c(SCc2ccc(F)cc2)nc2ccc(C(=O)NCc3ccc(F)cc3)cc21	25µM*	-62%	-2%
NC1[C@H]2CN(c3nc4c(cc3F)c(=O)c(C(=O)O)cn4-c3ccc(F)cc3F)C[C@@H]12 (stereo not given in full)	69%	32µM*	?
COc1ccc(C(=O)Nc2ccc3nc4n(c(=O)c3c2)CCCCC4)cc1OC	-5%	-2%	4%
CCC(C(=O)NCCc1ccc(SC)cc1)n1nc(C)c2c(C)n(-c3ccc(C)cc3)nc2c1=O (stereo not given)	35µM*	-27%	-12%
Cc1ccc(NC(=O)[C@H]2CCCN(C(=O)c3c(C)cccc3F)[C@H]2c2ccc(NC3CCCC3)cc2)cc1C(F)(F)F	.	.	18%
NC1CCN(c2nc3c(cc2F)c(=O)c(C(=O)O)cn3-c2ccc(F)cc2F)C1 (stereo not given)	23%	2%	-9%[57.5 µM]
COc1cccc(-c2cn3ncsc3n2)c1	58%	2.5µM*	?
CC(C)Oc1ccc(CNC(=O)c2ccc3nc(SCc4ccc(F)cc4)n(C)c3c2)cc1	?	-20%	10%
Cc1ccc(C(N)=O)cc1Nc1nccc(-c2cn(C(C)C)c3cnccc23)n1	?	-30%	11µM*
Cc1ccc(OCCn2c(CCNC(=O)c3ccc[nH]3)nc3ccccc32)cc1	.	.	1%[57.5 µM]
COc1ccc(C(=O)Nc2ccc3oc(-c4cc(Cl)ccc4Cl)nc3c2)cc1Br	6%	-5%	79µM*
SMILES	HTT promoter inh	HTT-AS act	NTMT1 inh
Cc1ccc(-c2ccc(=O)n(CC(=O)NCc3ncc[nH]3)n2)cc1	.	.	16%
COc1ccc(Nc2ncnc3sc4c(c23)CCCC4)cc1	-17%	-24%	22µM*
COc1ccccc1Nc1nn2c(=O)c3ccc(C(=O)NC4CCCCC4)cc3nc2s1	-12%	-22%	17%
O=[S+]([O-])(Nc1ccccc1)c1ccc(NCc2cccc(C(F)(F)F)c2F)cc1	.	.	2%
O=C1CCCC2=C1C(c1[nH]ncc1Cl)NC(=NCCc1ccc(O)cc1)N2 (stereo not given)	.	.	3%
O=C1C[C@@H](c2ccc(O)cc2)Oc2cc(O)ccc21	.	.	-1%[57.5 µM]
O=C(NC1CCN(Cc2ccccc2)CC1)c1ccc(Cn2c(=O)c3ccccc3n(Cc3ccc(Cl)cc3)c2=O)cc1	-6%	-23%	0%
O=C(c1ccc(CSc2nc3ccncc3n2Cc2ccccc2F)cc1)N1CCCCCC1	-30%	-13%	2%
Cc1ccc(C)c(N2CCN(S(=O)(=O)c3cc(C(=O)Nc4ccc(Oc5ccccc5)cc4)ccc3F)CC2)c1	2µM*	-41%	6%
Cn1c(=O)c2sccc2n2c(CCCC(=O)Nc3ccc(Oc4ccc(Cl)cc4)cc3)nnc12	40µM*	-27%	8%
CONC(=O)Nc1ccc(-c2sc3c(c2CN(C)C)c(=O)n(-c2ccc(OC)nn2)c(=O)n3Cc2c(F)cccc2F)cc1	.	.	-3%
O=C(Nc1nc2cccc(-c3ccc(CN4CCS(=O)(=O)CC4)cc3)n2n1)C1CC1	25%	24µM*	4%
O=c1[nH]c([C@@H]2CCCN2)nc2c1oc1ccc(Cl)cc12	.	.	25%
Cc1cncc2cccc(S(=O)(=O)N3CCCNC[C@@H]3C)c12	.	.	79µM*
COc1ccc(C2Nc3ccccc3C(=O)N2Cc2ccccc2OC)cc1COc1c(C)cc(NC(C)=O)cc1C (stereo not given)	.	.	10%
O=C(NC1CCN(Cc2ccccc2)CC1)c1ccc(Cn2c(=O)c3ccccc3n(Cc3ccccc3)c2=O)cc1	-21%	-23%	79µM*
Cc1cccc(N2CCN(c3ncnc4onc(-c5ccc(F)cc5)c34)CC2C)c1 (stereo not given)	?	-35%	-2%
CCOc1ccc(S(=O)(=O)Nc2cc(Cl)ccc2OC)c2cccnc12	-28%	-28%	-4%
CC(=O)Nc1sc2c(c1-c1ccc(OC(F)(F)F)cc1)CCNC2	.	.	0%
COc1ccc(NC(=O)c2ccc(-c3nc4ccccc4[nH]3)cc2)cc1OC	.	.	8%
C=C1C(=O)O[C@@H]2C[C@H](C)C3=CC(=O)[C@H](O)[C@@]3(C)C[C@H]12	.	.	1%[57.5 µM]
Cc1ccccc1Nc1c(-c2cccc(N(C)C)c2)nc2ccc(Br)cn12	46%	11µM*	7%
O=C([C@H](Cc1ccc(O[S+](=O)([O-])c2cccc3cccnc23)cc1)N[S+](=O)([O-])c1cccnc1)N1CCN(c2ccccc2)CC1	.	.	6%
CCOC(=O)c1[nH]c(C)c(C(=O)NCc2ccc(F)cc2)c1C	-37%	0%	-2%
COc1ccc(C[C@@H](C)[C@@H](C)Cc2ccc(OC)c(OC)c2)cc1OC	?	-51%	11%
Cc1ccc(C(C)c2ccc(=O)n(CC(=O)NCCc3ccccc3)n2)cc1 (stereo not given)	.	.	1%
COc1cc(C(=O)NS(=O)(=O)c2ccccc2C)ccc1Cc1cn(C)c2ccc(NC(=O)OC3CCCC3)cc12	?	-31%	71µM*
O=C(Nc1nc2c(F)cc(F)cc2s1)c1ccc(S(=O)(=O)N2CCc3ccccc32)cc1	22µM*	-56%	7%
O=C(Nc1cccnn1)N1CCC(=Cc2cccc(Oc3ccc(C(F)(F)F)cn3)c2)CC1	.	.	-11%

Screening results (PubChem BioAssay)
